The subject of one test is DLD1. Description: nucleolar normality score relative to DMSO (fraction of DMSO control); RPE1 is a non-cancer human cell line; higher = more normal nucleoli (less nucleolar stress). The method, then: (§1)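 Selected screen hits were validated in hTERT lines (BJ5TA, CHON-002, RPE1) and cancer lines (DLD1, HCT116). Cells were immunostained for nucleolin and UBF and the nucleolar normality score was measured per field of view, with 4 fields per drug. Scores are normalized to each cell line's own DMSO control. Dose and time are not stated for this panel.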

Another test relates to HCT116. The test is described as above. The method, then: as §1

± gives the standard deviation of the averaged measurements.

For `CC[C@@]1(O)C(=O)OCc2c1cc1n(c2=O)Cc2cc3ccccc3nc2-1` [Camptothecin], the nucleolar normality score amounted to 0.402 ± 0.049 with DLD1 and 0.407 ± 0.015 in the test on HCT116.

The values are drawn from the supplement of paper PMC10723795.
